Data as given in PubChem BioAssay (NCI).
About 79,000 compounds went through this panel and 15% of them were active in at least one assay; those are over-represented in the sample as a whole. Values without a mark were called inactive. Active and inactive are the calls of the source. Rule as the data show it: active = growth inhibition above about 70%; inactive = the rest.

What was measured:
[1] = NCI Yeast Anticancer Drug Screen. Data for the rad50 strain (AID 155);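 also: 0% = growth of vehicle-only cultures of the same strain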; conditions: S. cerevisiae rad50 strain growth inhibition; at 50.0 µM; active compounds read high
Method in brief: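 DNA repair mutant yeast, compound exposure, growth read-out; inhibition is taken relative to vehicle.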

[2] = NCI Yeast Anticancer Drug Screen. Data for the mec2-1 strain (AID 157); conditions: S. cerevisiae mec2-1 strain, at 50.0 µM, active compounds read high
Method in brief: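 Using mec2-1 yeast: add compound, measure growth, express inhibition versus vehicle-treated cultures.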

[3] = NCI Yeast Anticancer Drug Screen. Data for the sgs1 mgt1 strain (AID 161);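 also: 0% = growth of cultures given vehicle only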; conditions: S. cerevisiae sgs1 mgt1 strain, at 50.0 µM, active compounds read high
Method in brief: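 This yeast growth screen uses a strain with defined DNA-repair lesions; compound-treated growth is compared with vehicle-treated growth.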

[4] = NCI Yeast Anticancer Drug Screen. Data for the cln2 rad14 strain (AID 165);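 also: 0% = growth equal to vehicle treated cultures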; conditions: S. cerevisiae cln2 rad14 strain, at 50.0 µM, active compounds read high
Method in brief: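 Yeast strain cln2 rad14, bearing defects in cell cycle control and DNA repair, serves as the test system; values reflect growth inhibition compared with vehicle.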

[5] = NCI Yeast Anticancer Drug Screen. Data for the bub3 strain (AID 167); conditions: S. cerevisiae bub3 mutant strain, at 50.0 µM, active compounds read high
Method in brief: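 In this screen, a yeast mutant lacking normal mitotic checkpoint function is challenged with compound. Relative growth versus vehicle gives the inhibition value.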

[6] = NCI Yeast Anticancer Drug Screen. Data for the mlh1 rad18 strain (AID 175); conditions: S. cerevisiae mlh1 rad18 strain growth inhibition; at 50.0 µM; active compounds read high
Method in brief: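 Steps: expose repair-defective yeast to compound; measure growth; express inhibition against vehicle-treated controls.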

SMILES: S=C1c2ccc(Cl)cc2-n2cnnc2C2CSCN12 (stereo not drawn)
- growth inhibition [1]: -4.1%
- growth inhibition [2]: 10.8%
- growth inhibition [3]: 7.9%
- growth inhibition [4]: 0.9%
- growth inhibition [5]: -6.1%
- growth inhibition [6]: 26.4%

SMILES: Cc1cc(C)c(O)c(C)c1
- growth inhibition [1]: 10.2%
- growth inhibition [2]: -18.3%
- growth inhibition [3]: -5.45%
- growth inhibition [4]: 14.4%
- growth inhibition [5]: -5.25%
- growth inhibition [6]: 4.45%

SMILES: N#CCC(N)C(=O)O (stereo not drawn)
- growth inhibition [1]: 0.7%
- growth inhibition [2]: -11.1%
- growth inhibition [3]: -11.8%
- growth inhibition [4]: -34.4%
- growth inhibition [5]: -9.2%
- growth inhibition [6]: 8.65%

SMILES: C[C@]12CCC(=O)C[C@@H]1CC[C@@H]1[C@@H]2CC[C@]2(C)[C@@H](OC(=O)N(CCCl)N=O)CC[C@@H]12
- growth inhibition [1]: 36.8%
- growth inhibition [2]: 33.8%
- growth inhibition [3]: 24.5%
- growth inhibition [4]: 55.2%
- growth inhibition [5]: 29.9%
- growth inhibition [6]: 60.1%

SMILES: CN(C)CCCN1CCCCC1
- growth inhibition [1]: 8.7%
- growth inhibition [2]: -0.65%
- growth inhibition [3]: -4.45%
- growth inhibition [4]: 3.8%
- growth inhibition [5]: 7.05%
- growth inhibition [6]: -8%

SMILES: Cc1c[nH]c2c1C13CC1CN(C(=O)c1cc4cc(NC(=O)c5cc6ccccc6o5)ccc4[nH]1)C3=CC2=O (stereo not drawn)
- growth inhibition [1]: 84.9% (active)
- growth inhibition [2]: 91.4% (active)
- growth inhibition [3]: 90.3% (active)
- growth inhibition [4]: 88.2% (active)
- growth inhibition [5]: 90.2% (active)
- growth inhibition [6]: 89% (active)

SMILES: O=C(CI)NCCNC(=O)CI
- growth inhibition [1]: 11.1%
- growth inhibition [2]: 16.2%
- growth inhibition [3]: 21.4%
- growth inhibition [4]: 20.6%
- growth inhibition [5]: 10.6%
- growth inhibition [6]: 39.5%

SMILES: C=C(Nc1nc2ccc(C)cc2s1)C(=O)C(CC)C(=O)C(CC)CC1C(=O)NC(=O)NC1=O (stereo not drawn)
- growth inhibition [1]: -23.4%
- growth inhibition [2]: -13.6%
- growth inhibition [3]: 4.35%
- growth inhibition [4]: -31.8%
- growth inhibition [5]: -32.6%
- growth inhibition [6]: -0.2%

SMILES: COc1ccc2c(c1OC)C[N+]1(C)CCc3cc4c(cc3C1=C2)OCO4 (stereo not drawn)
- growth inhibition [1]: 21.6%
- growth inhibition [2]: -0.5%
- growth inhibition [3]: -12.8%
- growth inhibition [4]: -1.95%
- growth inhibition [5]: -2.2%
- growth inhibition [6]: -2%

SMILES: NC(=O)c1cc(N(CCCl)CCCl)c([N+](=O)[O-])cc1[N+](=O)[O-]
- growth inhibition [1]: 38.9%
- growth inhibition [2]: -11.1%
- growth inhibition [3]: 10.4%
- growth inhibition [4]: 14.4%
- growth inhibition [5]: 18.6%
- growth inhibition [6]: 5.5%

SMILES: COc1ccc2c(c1)CC1N(C)CCC13CCCCC23 (stereo not drawn)
- growth inhibition [1]: 41.8%
- growth inhibition [2]: 19.5%
- growth inhibition [3]: -1.2%
- growth inhibition [4]: 2.1%
- growth inhibition [5]: -11.4%
- growth inhibition [6]: -70.4%

SMILES: Clc1ccc(C2CC3CCCCN3O2)cc1 (stereo not drawn)
- growth inhibition [1]: 13.6%
- growth inhibition [2]: 3%
- growth inhibition [3]: 5.9%
- growth inhibition [4]: -1.1%
- growth inhibition [5]: 11.6%
- growth inhibition [6]: 5.45%

SMILES: O=C(COc1ccc(Cl)c(Cl)c1)Nc1ccc[n+](CC(=O)Nc2ccc(S(=O)(=O)F)cc2)c1
- growth inhibition [1]: 32.4%
- growth inhibition [2]: 41.4%
- growth inhibition [3]: 32.5%
- growth inhibition [4]: 96.7% (active)
- growth inhibition [5]: 45%
- growth inhibition [6]: 22.1%

SMILES: CC1=CC(=Nc2ccc(N(CCCl)CCCl)cc2)C=C(C)C1=O
- growth inhibition [1]: 3.2%
- growth inhibition [2]: -16.6%
- growth inhibition [3]: 12.2%
- growth inhibition [4]: 13.8%
- growth inhibition [5]: 8.15%
- growth inhibition [6]: 37.1%

SMILES: O=C=Nc1ccc(Cl)cc1
- growth inhibition [1]: -10.2%
- growth inhibition [2]: -14.9%
- growth inhibition [3]: -8.3%
- growth inhibition [4]: -21.4%
- growth inhibition [5]: -2.45%
- growth inhibition [6]: -15.9%

SMILES: CC(C)(C)C1COP(=O)(C(C)(C)C)OC1 (stereo not drawn)
- growth inhibition [1]: -12.6%
- growth inhibition [2]: 6.1%
- growth inhibition [3]: -1.15%
- growth inhibition [4]: -38.6%
- growth inhibition [5]: 10.6%
- growth inhibition [6]: 16.2%

SMILES: CNCCc1cccs1
- growth inhibition [1]: -27.6%
- growth inhibition [2]: -6.4%
- growth inhibition [3]: 1.25%
- growth inhibition [4]: -29.1%
- growth inhibition [5]: 6.15%
- growth inhibition [6]: 4.7%

SMILES: COc1oc(C2C/C(=C/C(C)=C/C(C)=C/C(C)=C/c3ccc([N+](=O)[O-])cc3)CO2)c(C)c(=O)c1C (stereo not drawn)
- growth inhibition [1]: 1.15%
- growth inhibition [2]: -4.75%
- growth inhibition [3]: -9.4%
- growth inhibition [4]: -6.85%
- growth inhibition [5]: -8.15%
- growth inhibition [6]: -33%

SMILES: [C-]#[O+].[C-]#[O+].[C-]#[O+].[C-]#[O+].[Cr].c1ccc([PH+](CC[PH+](c2ccccc2)c2ccccc2)c2ccccc2)cc1
- growth inhibition [1]: 11.7%
- growth inhibition [2]: 4.85%
- growth inhibition [3]: -0.9%
- growth inhibition [4]: 15.2%
- growth inhibition [5]: 0.35%
- growth inhibition [6]: 20.4%

SMILES: ClC12OOC(c3ccccc3)(O1)C(c1ccccc1)c1ccccc12 (stereo not drawn)
- growth inhibition [1]: 14.2%
- growth inhibition [2]: 24.1%
- growth inhibition [3]: 34.9%
- growth inhibition [4]: 51.9%
- growth inhibition [5]: 10.8%
- growth inhibition [6]: 44.5%

SMILES: CCCCCCCC(=O)[O][Pb]([CH2]C)([CH2]C)[CH2]C
- growth inhibition [1]: -7.8%
- growth inhibition [2]: -29.2%
- growth inhibition [3]: 1.95%
- growth inhibition [4]: -1.5%
- growth inhibition [5]: 0%
- growth inhibition [6]: -21.3%

SMILES: [I][Hg][CH]1CCC2CCCC1O2 (stereo not drawn)
- growth inhibition [1]: 99.7% (active)
- growth inhibition [2]: 99.6% (active)
- growth inhibition [3]: 99.8% (active)
- growth inhibition [4]: 99% (active)
- growth inhibition [5]: 98.8% (active)
- growth inhibition [6]: 99.7% (active)

SMILES: O=c1ccc(=O)[nH][nH]1.[Mn]
- growth inhibition [1]: 2.05%
- growth inhibition [2]: 4.5%
- growth inhibition [3]: -13.6%
- growth inhibition [4]: 17.1%
- growth inhibition [5]: 7.2%
- growth inhibition [6]: -1.7%

SMILES: CNC1(c2ccc(F)cc2)CCCCC1
- growth inhibition [1]: -15.8%
- growth inhibition [2]: -23.1%
- growth inhibition [3]: -11.5%
- growth inhibition [4]: 8.05%
- growth inhibition [5]: -13.8%
- growth inhibition [6]: -30.8%

SMILES: COc1ccc(N)cc1OC
- growth inhibition [1]: -2.15%
- growth inhibition [2]: 1.35%
- growth inhibition [3]: -4.8%
- growth inhibition [4]: -12.2%
- growth inhibition [5]: 6.7%
- growth inhibition [6]: -5.4%

SMILES: C1CCN2CC34CC(CC5CCCN(C6CCCC3N6)C54)C2C1 (stereo not drawn)
- growth inhibition [1]: -19.5%
- growth inhibition [2]: -43.1%
- growth inhibition [3]: -22.1%
- growth inhibition [4]: 10.7%
- growth inhibition [5]: -36.3%
- growth inhibition [6]: -99.8%

SMILES: [Se]=P(NC1CCCCC1)(NC1CCCCC1)NC1CCCCC1
- growth inhibition [1]: 14.5%
- growth inhibition [2]: -0.9%
- growth inhibition [3]: 2%
- growth inhibition [4]: 5.1%
- growth inhibition [5]: 3.25%
- growth inhibition [6]: 17.9%

SMILES: OC12CCC[N+]1(Cc1ccccc1)CCC2 (stereo not drawn)
- growth inhibition [1]: 9.25%
- growth inhibition [2]: -9.75%
- growth inhibition [3]: -7.9%
- growth inhibition [4]: 2.85%
- growth inhibition [5]: -0.55%
- growth inhibition [6]: -18.1%

SMILES: CCCCOCCOC(=O)CCl
- growth inhibition [1]: 9.1%
- growth inhibition [2]: -21.1%
- growth inhibition [3]: 33%
- growth inhibition [4]: -14.8%
- growth inhibition [5]: -4.95%
- growth inhibition [6]: 14.8%

SMILES: CC(N)C(=O)c1ccccc1 (stereo not drawn)
- growth inhibition [1]: -2.75%
- growth inhibition [2]: 5.2%
- growth inhibition [3]: 6.9%
- growth inhibition [4]: -38.2%
- growth inhibition [5]: 15.3%
- growth inhibition [6]: 1.25%

SMILES: C#CCOCC(O)C[As](=O)(O)c1cccc(Cl)c1 (stereo not drawn)
- growth inhibition [1]: 5.85%
- growth inhibition [2]: 16.5%
- growth inhibition [3]: 7.9%
- growth inhibition [4]: -5.3%
- growth inhibition [5]: 10.7%
- growth inhibition [6]: -8.75%

SMILES: CCOP(=O)(OCC)SC=C(Cl)Cl
- growth inhibition [1]: -12.9%
- growth inhibition [2]: 5.5%
- growth inhibition [3]: 2.1%
- growth inhibition [4]: -10.6%
- growth inhibition [5]: 5%
- growth inhibition [6]: 6.15%

SMILES: C/C=C1/CN2CCC1CC2C(O)c1ccnc2ccc(OCCO)cc12 (stereo not drawn)
- growth inhibition [1]: -8.4%
- growth inhibition [2]: -13.2%
- growth inhibition [3]: -2.35%
- growth inhibition [4]: -9.35%
- growth inhibition [5]: -24.6%
- growth inhibition [6]: 24.9%

SMILES: CO[C@H]1C=CC2=CCN3CCC4=C(CC(=O)OC4)[C@]23C1
- growth inhibition [1]: -9.3%
- growth inhibition [2]: -18.9%
- growth inhibition [3]: -3.6%
- growth inhibition [4]: 1.8%
- growth inhibition [5]: -21.9%
- growth inhibition [6]: -15.4%

SMILES: CCOC(=O)c1cc2c(cn1)[nH]c1ccccc12
- growth inhibition [1]: 41.2%
- growth inhibition [2]: 34.2%
- growth inhibition [3]: 43.4%
- growth inhibition [4]: 0%
- growth inhibition [5]: 26.9%
- growth inhibition [6]: 16.8%

SMILES: CN(C)c1ccc(C=C2C(=O)NC(=O)NC2=O)cc1
- growth inhibition [1]: 37.9%
- growth inhibition [2]: -16.4%
- growth inhibition [3]: 19.1%
- growth inhibition [4]: 14.4%
- growth inhibition [5]: 14.8%
- growth inhibition [6]: 9.65%

SMILES: N#CS.N=C=S.O=N[O-].[Co+3].[NH-]CC[NH-].[NH-]CC[NH-]
- growth inhibition [1]: -6.55%
- growth inhibition [2]: 6.3%
- growth inhibition [3]: 8.25%
- growth inhibition [4]: -34%
- growth inhibition [5]: 50.7%
- growth inhibition [6]: 12.7%

SMILES: ClCCN(CCCl)c1ccc(/C=N/c2nc(-c3ccccc3)cs2)cc1
- growth inhibition [1]: 45.6%
- growth inhibition [2]: 27.9%
- growth inhibition [3]: 65.4%
- growth inhibition [4]: 47.4%
- growth inhibition [5]: -1.75%
- growth inhibition [6]: 60.9%
